# Records with an inconclusive call do not appear. Values without a mark were called inactive. Calls of active or inactive are those of the source. Calls come from the whole dose curve; as a rule, active = well fitted curve in the direction sought with a large enough effect; inconclusive = small, poorly fitted or top-dose-only effect, or another doubt; inactive = no such curve, though single readings can be large or run the other way.
# Assay: qHTS for Inhibitors of the vitamin D receptor (VDR): Hit Validation using a Texas Red Assay (AID 602201)
# Conditions: VDR coregulator binding, Texas Red fluorescence polarization, agonist-bound VDR ligand-binding domain; series mostly up to 57.1 µM; activity, negative = inhibition: at the top concentration
# Outline: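 Fluorescence polarization with 1.5 uM VDR-LBD, LG19078 and 7 nM Texas Red (final). After 2 hours at ambient temperature, read at Ex 595 nm/Em 615 nm.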
# % is set by controls: 0 for no effect and ±100 for the full control effect; potency is the fitted concentration of half-maximal effect.
SMILES,Potency,"activity, negative = inhibition [%]"
CC(C)(C)c1nnc(NS(=O)(=O)c2ccc([N+](=O)[O-])cc2)s1,25.1 µM (active),–
Cc1oc2c(c1C(=O)c1ccc(Cl)cc1)C(=O)C(=O)c1ccccc1-2,3.98 µM (active),–
COC(=O)c1ccccc1NC(=O)c1nc(S(=O)(=O)Cc2ccccc2)ncc1Cl,3.16 µM (active),–
CC(C)c1ccc(/C=C/c2[nH]c(=O)[nH]c(=O)c2[N+](=O)[O-])cc1,–,-7.89
COc1cc(/C=C2\C(=O)ON=C2c2ccccc2)cc(Cl)c1O,–,23.8
O=C(Cc1ccccc1Cl)NC1(O)C(=O)c2ccccc2C1=O,–,-4.23
NC(=O)c1c(N)sc2c1CCCCC2,14.1 µM (active),–
NS(=O)(=O)c1ccc(NC(=O)c2nc(S(=O)(=O)Cc3ccccc3F)ncc2Cl)cc1,3.16 µM (active),–
CC(=O)N(C(C)=O)N1C(=O)C2C3c4ccccc4C(c4ccccc43)C2C1=O (stereo not given),–,-17.7
O=C(O)CSc1cc(NS(=O)(=O)c2cccc([N+](=O)[O-])c2)c2ccccc2c1O,2.82 µM (active),–
COCCN(CC(=O)NC1CCCCC1)C(=O)/C=C/C(=O)c1ccc(OC)cc1O,–,-21
COc1ccc(/C=C/C(=O)c2ccc([N+](=O)[O-])o2)cc1OC,10 µM (active),–
Cc1cccc(CS(=O)(=O)c2ncc(Cl)c(C(=O)NCc3ccccc3)n2)c1,–,-12.7
COc1ccc(C2=CC(=O)N(Nc3ccccc3)C2=O)cc1,10 µM (active),–
CCN(CC)S(=O)(=O)c1ccc(O)c(NS(=O)(=O)c2ccccc2F)c1,–,-16.8
Cc1sc(C(C2C(=O)CC(C)(C)CC2=O)C2C(=O)CC(C)(C)CC2=O)cc1[N+](=O)[O-],7.94 µM (active),–
O=[S@]1Oc2ccccc2-c2ccccc21,–,-14.3
O=c1[nH]c(/C=C\c2cccc(Cl)c2)nc(O)c1[N+](=O)[O-],–,-5.64
Cc1ccc(S(=O)(=O)Oc2ccc(/C=C3\C(=N)N4N=C(S(C)(=O)=O)SC4=NC3=O)cc2)cc1,–,47.3
CCSc1nnc(NC(=O)c2nc(S(=O)(=O)Cc3ccc(F)cc3)ncc2Cl)s1,3.16 µM (active),–

SMILES,Potency,"activity, negative = inhibition [%]"
CCOC(=O)N1C(=O)[C@@](CC)(c2ccccc2)N1C(=O)OCC,–,-14.9
Cc1cccc(/C=C/C(=O)c2ccc([N+](=O)[O-])o2)c1,1.78 µM (active),–
Cc1cccc2c1N(Cc1ccccc1OCCC(C)C)C(=O)C2=O,12.6 µM (active),–
O=[N+]([O-])c1ccccc1-c1ccc(C(=S)N2CCCC2)o1,–,-8.65
CS(=O)(=O)c1ccc(C(=O)OCc2nnc(-c3ccc(Cl)cc3)o2)cc1[N+](=O)[O-],8.91 µM (active),–
CC(C)(C)C(=O)Nc1ccc2c(c1)C(=O)C(=O)c1ccccc1-2,3.16 µM (active),–
FC(F)(F)c1cccc(Sc2nc(-c3ccccc3)nnc2C(F)(F)F)c1,–,-16.9
Cn1c(/C(C#N)=C/c2ccc(C(F)(F)F)cc2)nc2ccccc21,14.1 µM (active),–
Nc1c(C(=O)N2CCCCC2)sc(=S)n1-c1ccccc1,35.5 µM (active),–
COC(=O)/C=c1/sc2nc3ccccc3n2c1=O,8.91 µM (active),–
Cc1c(Cc2ccc3c(c2)OCO3)sc(NC(=O)c2cccc3ccccc23)c1C(N)=O,28.2 µM (active),–
O=C(O)c1cccc(CN2C(=O)S/C(=C/c3cccc([N+](=O)[O-])c3)C2=O)c1,20 µM (active),–
Cc1ccc(NC(=O)c2nc(S(=O)(=O)Cc3ccccc3F)ncc2Cl)cc1,2.82 µM (active),–
CCOC(=O)/C(C#N)=C1/C(=O)N(Cc2ccccc2)c2ccccc21,–,-16.8
COc1cc(/C=C/C(=O)c2cccc([N+](=O)[O-])c2)cc(OC)c1OC,4.47 µM (active),–
Cc1nc2c3cc(F)ccc3n(Cc3ccccc3)c2s1,–,-12.9
O=C(/C=C/c1ccccc1Cl)c1cccnc1,–,-19.7
Nc1nc(-c2cccc(F)c2)cs1,–,-20.4
Cc1c(C(=O)Nc2nc(-c3ccccn3)cs2)oc2ccccc12,–,5.73
O=C(Nc1ccc(F)cc1)c1nc(S(=O)(=O)Cc2ccccc2)ncc1Cl,5.62 µM (active),–

# Reference: PubChem BioAssay (NCATS)
